According to PubChem BioAssay (Tox21):
Records with an inconclusive call do not appear. The source made the active and inactive calls. Calls follow the shape of the full dose curve.

Assay: qHTS assay to identify small molecule agonists of H2AX - cell viability counter screen (AID 1224847); also: nearly all actives have a fitted effect of over 30% in size; as to activity change, negative = cytotoxicity: top concentration of the series differs between compounds
Conditions: CHO-K1 viability, CellTiter-Glo luminescence, 3 h; series mostly up to 154 µM; activity change, negative = cytotoxicity: at the top concentration
Excerpt: National Center for Advancing Translational Sciences [NCATS]
NIH Chemical Genomics Center [NCGC]
U.S. Environmental Protection Agency [EPA]
National Institutes of Environmental Health Sciences [NIEHS]
National Toxicology Program [NTP]
U.S. Food and Drug Administration [FDA]
HTRF phospho-H2AX (Ser139) assay (Cisbio Bioassays, US) enables the quantitative detection of the histone variant H2AX when phosphorylated on serine 139. When double-stranded DNA breaks, either by ionizing radiation or endogenous physiological processes, H2AX becomes phosphorylated at Ser139. This phospho-Ser139 serves as a sensitive biomarker for the detection of such breaks, localizing the site of DNA repair. So, HTRF phospho-H2AX Ser139 is a pertinent assay to study genome stability, the cell cycle, DNA repair, and it serves as a biomarker for cancer, and to understand aging. Wild type CHO-K1 cells were used to identify the inducers of Phospho-H2AX Ser 139 from the Tox21 compound collections. Also cytotoxicity of the Tox21 10K compound library against the CHO-K1 cell line was tested by measuring the cell viability using CellTiter-Glo assay (Promega, Madison, WI).
Tox21 Assay Protocol Summary:
The CHO-K1 cells suspended in culture medium containing 10% FBS were dispensed at 1000 cells/ 3 ul/well in 1536-well white wall/solid bottom plates (Greiner Bio-One North America, NC) using a Multidrop Combi (Thermo Fisher Scientific Inc., Waltham, MA). After the assay plates were incubated at 37C overnight, 23 nl of compounds at 15 concentrations (from 5-48 columns) or positive control (from 1 to 4 columns) were transferred to the assay plates using a Pintool station (Wako, San Diego, CA) into each well resulting in a final DMSO concentration of 0.76%. After 3hr incubation at 37C, 3 uL/well CellTiter-Glo luminescent cell viability reagent (Promega Corporation, Madison, WI) was added using a Flying Reagent Dispenser (FRD) (Aurora Discovery, CA). After incubation at room temperature for 30 min, the luminescence intensity was read using a ViewLux plate reader (PerkinElmer, Waltham, MA).
% is scaled to controls: 0 for no effect and ±100 for the full control effect; potency is read from the fitted curve at half-maximal effect.

SMILES	activity change, negative = cytotoxicity	Potency
CCCCCCCCSCCO	-0.492% (inactive)	
NC(=O)Nc1ccc(Cl)c(Cl)c1	7.73% (inactive)	
COC(=O)[C@@H]1CC2=CC(=O)CC[C@]2(C)[C@@]23O[C@@H]2C[C@@]2(C)[C@@H](CC[C@@]24CCC(=O)O4)[C@H]13	2.74% [at 70.9 µM] (inactive)	
O=C(O)Cc1ccc(-c2ccccc2)cc1	6.07% [at 70.9 µM] (inactive)	
C[C@@H]1C[C@H]2[C@@H]3CCC4=CC(=O)C=C[C@]4(C)[C@@]3(F)[C@@H](O)C[C@]2(C)[C@H]1C(=O)CO	2.9% [at 70.9 µM] (inactive)	
CCC(C(=O)OCCN(CC)CC)c1ccccc1 (stereo not given)	4.76% [at 70.9 µM] (inactive)	
N#C/C(=C1/SC[C@@H](c2ccc(Cl)cc2Cl)S1)n1ccnc1	-12.7% [at 70.9 µM] (inactive)	
N#C/C(=C1\SCC(c2ccccc2Cl)S1)n1ccnc1 (stereo not given)	0.465% [at 70.9 µM] (inactive)	
COC(=O)c1cc(Cl)ccc1NS(=O)(=O)C(F)(F)F	-1.61% [at 70.9 µM] (inactive)	
CC1=CC(O)CC(C)(C)C1 (stereo not given)	-1.03% (inactive)	
CCCCCCCCCCOS(=O)(=O)O	-3.59% (inactive)	
CCOc1cc(N)c(Cl)cc1C(=O)NCC1CN(Cc2ccc(F)cc2)CCO1 (stereo not given)	-0.304% [at 70.9 µM] (inactive)	
CC1=C(C=O)C(C)(C)CCC1	-0.505% (inactive)	
C[Si]1(C)O[Si](C)(C)O[Si](C)(C)O1	-2.27% (inactive)	
CC#N	2.82% (inactive)	
NC(=O)N(O)[C@@H]1COc2cc(OCc3ccccc3)ccc21	-4.63% (inactive)	
O=S(=O)(c1ccccc1)c1ccc(Cl)cc1	-15.9% (inactive)	
CCCCCCOC(=O)CCCCCCCC(=O)OCCCCCC	3.42% (inactive)	
COCCOC	-0.105% (inactive)	
O=C1OCCN1/N=C/c1ccc([N+](=O)[O-])o1	-6.24% [at 70.9 µM] (inactive)	

SMILES	activity change, negative = cytotoxicity	Potency
CC(C)CCCC(=O)O	0.103% (inactive)	
CN1CCN(c2c(F)cc3c(=O)c(C(=O)O)cn4c3c2OCN4C)CC1	0.372% [at 31.6 µM] (inactive)	
CC(=O)Oc1ccc(C(=C2CCCCC2)c2ccc(OC(C)=O)cc2)cc1	1.49% [at 70.9 µM] (inactive)	
CCCOc1ccc(S(=O)(=O)N2CCN(CC)CC2)cc1-c1nc2c(CC)n(Cc3ccccn3)nc2c(=O)[nH]1	8.93% (inactive)	
CCC1(C)CC(=O)NC1=O (stereo not given)	-5.31% [at 70.9 µM] (inactive)	
O=C(O)C(Cc1cc(I)c(O)c(I)c1)c1ccccc1 (stereo not given)	0.75% [at 70.9 µM] (inactive)	
CCNC(=O)N1CCN(CCCC(c2ccc(F)cc2)c2ccc(F)cc2)CC1	-3.22% [at 70.9 µM] (inactive)	
Cc1cc(O)c2c(O)c3c(O)cccc3cc2c1	-0.596% [at 70.9 µM] (inactive)	
CCOC(=N)CC(=O)OCC	-0.149% (inactive)	
CCOC(=O)C(C)Oc1ccc(Oc2nc3ccc(Cl)cc3o2)cc1 (stereo not given)	-11.9% (inactive)	
CC(CCc1ccc2c(c1)OCO2)NN (stereo not given)	-3.38% [at 70.9 µM] (inactive)	
CCCCC/C(=C\c1ccccc1)CO		112 µM (active)
CO[C@@]12[C@H](COC(N)=O)C3=C(C(=O)C(C)=C(N)C3=O)N1C[C@@H]1N[C@@H]12	5.06% [at 70.9 µM] (inactive)	
COC(=O)CC(=O)C(C)(C)C	1.79% (inactive)	
CCCCCCCCCCCC(=O)[O][Sn]([CH2]CCC)([CH2]CCC)[O]C(=O)CCCCCCCCCCC	11.3% [at 70.9 µM] (inactive)	
CCN(Cc1cccc(S(=O)(=O)O)c1)c1ccc(C(=C2C=CC(=[N+](CC)Cc3cccc(S(=O)(=O)[O-])c3)C=C2)c2ccccc2)cc1	5.13% [at 70.9 µM] (inactive)	
CCCCCCOC(=O)C(C)C	-2.98% (inactive)	
Nc1ccc(S(=O)(=O)O)cc1	-1.17% (inactive)	
Nc1c(I)cc(I)c(C(=O)N(CCC(=O)O)c2ccccc2)c1I	4.97% [at 70.9 µM] (inactive)	
CO[Si](C)(OC)OC	4.52% (inactive)	
